# Data taken from PubChem BioAssay (NCATS).
# Results filed as inconclusive are left out. Entries that show only a call come without a potency. The source made the active and inactive calls. The call rests on the fitted dose curve; in most records, active means well fitted inhibition curve with a large enough effect; inconclusive means small, poorly fitted or top-dose-only effect; inactive means flat fitted curve, though single readings scatter.
# Molecular target: Calcium and integrin-binding protein 1 (Homo sapiens) (UniProt Q99828)
# Sequence (Q99828 whole entry, looked up): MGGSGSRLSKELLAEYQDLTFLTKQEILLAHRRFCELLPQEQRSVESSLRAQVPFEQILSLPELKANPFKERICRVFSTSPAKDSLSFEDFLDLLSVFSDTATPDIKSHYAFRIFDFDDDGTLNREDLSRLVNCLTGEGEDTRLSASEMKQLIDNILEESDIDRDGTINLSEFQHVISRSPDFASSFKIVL
# Test: Primary qHTS for Identification of Calcium Integrin Binding Protein 1 (CIB1) Competitor (AID 1508620);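 further: GST tagged CIB1 binding a fluorescein labelled alphaIIb integrin peptide tracer; top concentration of the series differs between compounds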
# Details: CIB1-GST / FITC-alphaIIb peptide fluorescence polarization; series mostly up to 114 µM
# Outline: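 CIB1-GST (1 uM final) and compound incubated 15 min at room temperature before adding FITC-alphaIIb peptide tracer (100 nM final). Competition for binding read by fluorescence polarization (ex 480, em 540) after another 15 min at room temperature.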
row,Compound,Potency
1,CC(=O)Nc1sc2c(c1-c1ccc(C(F)(F)F)cc1)CCNC2,inactive
2,Cn1ccc2cc(-c3ccc4ncnc(NCc5ccc6c(c5)OCO6)c4c3)ccc21,inactive
3,O=S(=O)(Nc1ccc(C2CCNCC2)cc1)c1ccc(NCc2cccc(Cl)c2O)cc1,inactive
4,N#Cc1nc(NCC(F)F)c2ncn(-c3cc(F)cc(F)c3)c2n1,inactive
5,Cc1ccc(N[S+](=O)([O-])c2cc3c(cc2Cl)NC(=O)CO3)cc1Br,inactive
6,O=C(Nc1ccc(-c2nc3ccccc3[nH]2)cc1)c1ccncc1,inactive
7,COc1cccc(-c2ccc3ncnc(NCc4cccc(C)c4)c3c2)c1,inactive
8,O=C1CCc2cc(S(=O)(=O)NCc3ccccc3)ccc2N1,inactive
9,COc1ccc(-c2nc3ccccc3c(=O)n2Cc2ccccc2)cc1OCc1ccc(NC(C)=O)cc1,inactive
10,O=C(Nc1nnc(-c2ccncc2)s1)Nc1ccc(Cl)c2ccccc12,inactive
11,N#Cc1c(-c2ccc(Cl)cc2)no[n+]1[O-],inactive
12,CCn1c2cc(C)sc2c2cnn(Cc3ccccc3F)c(=O)c21,inactive
13,Cc1ccc(OCCn2c(CCNC(=O)c3c(F)cccc3F)nc3ccccc32)cc1,inactive
14,COc1cccc(C2c3c(ncn(-c4ccccc4C)c3=N)Oc3ccc4ccccc4c32)c1 (stereo not given),inactive
15,O=C(COC(=O)CNC(=O)C1CCCCC1)Nc1ccccc1Cl,inactive
16,O=C(NCCc1nc2ccccc2n1CCOc1cc(F)ccc1F)C1CCCCC1,inactive
17,Cc1ccc(-c2ccc(=O)n(CC(=O)NCCC3CC3)n2)cc1,inactive
18,COc1ccc(C2=Nn3c(nnc3-c3ccc(OC)c(OC)c3)SC2)c(OC)c1,inactive
19,COc1ccc(-c2nnc3n2N=C(c2c(OC)cccc2OC)CS3)c(OC)c1,inactive
20,Cn1nnnc1Sc1ncnc2scc(-c3cccs3)c12,inactive

row,Compound,Potency
1,NC(=O)c1cccc(-c2noc(-c3ccccc3C(F)(F)F)n2)c1,inactive
2,O=[S+]([O-])(c1ccc2ncsc2c1)N1CCN([S+](=O)([O-])c2c(F)cccc2F)CC1,inactive
3,Cc1cc(N[S+](=O)([O-])c2cc3c(cc2Cl)NC(=O)CO3)ccc1Br,inactive
4,COc1cc2c(s1)c1cnn(Cc3ccccc3F)c(=O)c1n2C,inactive
5,COc1cc(NC(=O)C(OC(=O)CNC(=O)c2ccccc2)c2ccccc2)cc(OC)c1 (stereo not given),inactive
6,O=C(Nc1nnc(-c2ccncc2)s1)Nc1ccc(Cl)cc1Cl,inactive
7,Cc1ccc(NS(=O)(=O)c2cc3c(cc2Cl)NC(=O)CO3)cc1Cl,inactive
8,Cc1cc(C)nc(NC(=S)N2CCN(c3ccc(C(=O)O)cc3)CC2)c1,inactive
9,COc1ccc(C[C@H](C(=O)O)N2C(=O)c3ccc(C(=O)O)cc3C2=O)cc1,inactive
10,Cc1cc(-c2nnc3n2CCCCC3)c(C)n1-c1cccc(C(F)(F)F)c1,inactive
11,CCOC(=O)c1ccc(-n2cnc3c(c2=N)C(c2cccc(OC)c2)c2c(ccc4ccccc24)O3)cc1 (stereo not given),inactive
12,Cc1cc(C)nc(NC(=S)N2CCN(c3nc4ccccc4s3)CC2)c1,inactive
13,COc1ccc(C2=Nn3c(nnc3-c3cccc(OC)c3OC)SC2)cc1,inactive
14,FC(F)(F)c1cnc(N2CCN(C(=S)Nc3cc(Cl)ccn3)CC2)c(Cl)c1,inactive
15,CC(=O)Nc1sc2c(c1-c1ccc(OC(F)(F)F)cc1)CCNC2,inactive
16,Fc1ccc(-c2ccc(CNc3nc(-c4ccccc4C(F)(F)F)nc4ccccc34)cc2)cc1C(F)(F)F,inactive
17,O=C(O)c1ccc(CSc2nnc(-c3cccc([S+](=O)([O-])N4CCCC4)c3)n2-c2ccccc2)cc1,inactive
18,COc1ccc(C2Nc3ccccc3C(=O)N2CCCN(C)C)cc1COc1ccc(NC(C)=O)cc1 (stereo not given),inactive
19,CNc1cccc(S(=O)(=O)N2CCCN(S(=O)(=O)c3ccc4c(c3)OCCO4)CC2)c1,inactive
20,O=C(Nc1ncc(-c2ccccc2)s1)c1ccc(-c2cccc([N+](=O)[O-])c2)o1,inactive
